Assay outcomes: PubChem BioAssay, Johns Hopkins Ion Channel Center
Most compounds without a hit are left out; they make up all but 1.6% or so of the library.
KCNQ2 inh – inhibitors of rat KCNQ2 potassium channel; B-score at 10 µM; O88943; actives 1.1% (n = 310,000); CHO-K1 KCNQ2, FluxOR thallium flux, 20 min; stronger effect = lower value;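 active = fluorescence ratio B-score at most minus 3 library SDs, with starting brightness B-score within 2 library SDs, cut at about -5.5 in these data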
KCNQ2 enhance – potentiators of rat KCNQ2 potassium channel; B-score at 10 µM; O88943; CHO-K1 KCNQ2, FluxOR thallium flux fluorescence; stronger effect = higher value; actives 0.54% (n = 310,000);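 active = fluorescence ratio B-score at least 3 SD of library B-scores, with initial fluorescence B-score within 3 of them, cut at about 5.3 in these data; same plate scores as AID 2156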;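 also: B-score of peak minus minimum over baseline fluorescence ratio after K+ and Tl+ stimulus; positive B-score means potentiation of KCNQ2 with more thallium influx and brighter signal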
Kir21 confirm – confirmation of mouse Kir2.1 potassium channel inhibitors | Tl flux remaining, % of negative control (stronger effect = lower value), % at 10 µM | actives 41% (n = 2,300) | Kir2.1-expressing cells, FluxOR thallium flux fluorescence; stronger effect = lower value | AID 2032 | shares compounds with KCNQ2 enhance;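 active = Primary-screen hit whose thallium flux fell at least 3 control SD below untreated wells in both duplicates, with normal baseline fluorescence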;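 also: 0% = blank wells without stimulus and 100% = stimulated no-compound controls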
HEK293 Tl flux – counter-screen for Kir2.1 inhibitors: effect in parental HEK293 cells; FluxOR thallium flux fluorescence; 0% = unstimulated blank wells; shares compounds with KCNQ2 enhance; actives 19% (n = 2,300); AID 2105; FluxOR signal as % of negative control (100 = no effect), % at 10 µM;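 active = dye signal at least 3 control SD above or below untreated wells in both duplicates, raw fluorescence within 3, either direction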;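 also: percent is based on the flux ratio of peak minus minimum fluorescence over baseline F0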
CHO-K1 Tl ctr – parental CHO-K1 activity in KCNQ2 potentiator counter-screen; shares compounds with KCNQ2 enhance; parental CHO-K1 cells, FluxOR thallium flux fluorescence; zero = vehicle mean+3SD, 100% = vehicle-minus-blank window; activity increase over 3SD of controls, % at 10 µM; actives 43% (n = 1,200); AID 2282;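 active = signal rise of at least 3 SD above the untreated control mean, in both duplicate wells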;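 also: counter screen of KCNQ2 potentiator hits so any rise reflects channel-independent effects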
KCNQ1 pot spec – tests whether KCNQ2 potentiators also act on human KCNQ1; shares compounds with KCNQ2 enhance; CHO KCNQ1 stable, FluxOR thallium flux fluorescence; beyond 3SD, as % of vehicle-control signal; activation over 3SD threshold, % at 10 µM; actives 28% (n = 1,200);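 active = fluorescence ratio rise of at least 3 SD of vehicle wells above their mean, in both replicate wells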;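 also: 0% = vehicle mean plus 3 SD and 100% = vehicle minus unstimulated blank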
Target sequence (P51787 whole entry, looked up): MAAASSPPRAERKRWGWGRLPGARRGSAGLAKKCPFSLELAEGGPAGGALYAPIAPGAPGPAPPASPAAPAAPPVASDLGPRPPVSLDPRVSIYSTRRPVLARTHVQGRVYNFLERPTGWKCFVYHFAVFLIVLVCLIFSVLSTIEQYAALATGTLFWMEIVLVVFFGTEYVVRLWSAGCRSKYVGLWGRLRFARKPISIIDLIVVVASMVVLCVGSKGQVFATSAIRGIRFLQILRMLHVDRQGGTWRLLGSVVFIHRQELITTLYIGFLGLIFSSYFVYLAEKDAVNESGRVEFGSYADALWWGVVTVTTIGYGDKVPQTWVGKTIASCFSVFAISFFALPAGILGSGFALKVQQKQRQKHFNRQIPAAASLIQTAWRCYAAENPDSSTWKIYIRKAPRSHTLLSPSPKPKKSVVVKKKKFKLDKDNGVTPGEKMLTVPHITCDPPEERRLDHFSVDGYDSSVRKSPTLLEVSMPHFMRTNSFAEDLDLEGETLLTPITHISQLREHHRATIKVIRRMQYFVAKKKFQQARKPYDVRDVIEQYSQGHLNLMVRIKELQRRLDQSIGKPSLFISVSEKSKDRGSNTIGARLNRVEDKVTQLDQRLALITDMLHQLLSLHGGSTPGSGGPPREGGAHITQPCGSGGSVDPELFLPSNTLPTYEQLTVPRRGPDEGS
KCNQ2 pot conf – rat KCNQ2 channel potentiator confirmation; potentiation, less the hit threshold, % at 10 µM; shares compounds with KCNQ2 enhance; actives 68% (n = 1,200); CHO-KCNQ2 cells, FluxOR thallium flux fluorescence;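 active = fluorescence ratio rising 3 SD or more over the vehicle control mean in both replicates, plus primary screen hit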;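 also: peak minus minimum thallium fluorescence divided by baseline after K/Tl stimulus; 0% = vehicle mean plus 3 SD and 100% = vehicle minus unstimulated blank difference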
Kir2-1 sel – selectivity of KCNQ2 potentiators: effect on mouse Kir2.1; actives 2% (n = 1,200); shares compounds with KCNQ2 enhance; activity over 3SD threshold, % at 10 µM; HEK293 Kir2.1, FluxOR thallium flux fluorescence;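 active = fluorescence ratio rise of at least 3 SD above the vehicle-control mean, seen in both replicates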;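 also: 0% = vehicle mean plus 3 SD and 100% = vehicle minus no-stimulus blank window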
KCNQ2 W236L pot – KCNQ2 potentiators acting on retigabine-insensitive rat KCNQ2 W236L mutant; shares compounds with KCNQ2 enhance; CHO KCNQ2-W236L, automated patch clamp current; current increase over 3SD of negative controls (%), stronger effect = higher value, % at 25 µM; actives 10% (n = 940); AID 2558;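 active = current increase at least 3 SD of the untreated controls above them in both duplicate recordings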
Active calls of the source: *; i = inactive; nt = no result given.

SMILES	KCNQ2 inh	KCNQ2 enhance	Kir21 confirm	HEK293 Tl flux	others
CC1CCN(c2ccccc2NC(=S)NC(=O)c2ccco2)CC1	i	5.9*	i	i	CHO-K1 Tl ctr=-5;KCNQ1 pot spec=-8;KCNQ2 pot conf=-7;Kir2-1 sel=-30
COc1ccc(C(CCNC(C)c2ccccc2)C(C)C)cc1 (centres undefined)	i	0.56	48%*	i
O=C(N/N=C/C=C/c1ccc([N+](=O)[O-])cc1)c1cccs1	i	nt	nt	nt
COc1ccc(CN(C)CC(O)COC(c2ccc(OC)cc2)c2ccc(OC)cc2)cc1 (centres undefined)	i	nt	50%*	i
Cc1ccc(NC(=O)C(=O)NNC(=O)c2cccs2)cc1	i	10*	i	341%*	CHO-K1 Tl ctr=-8;KCNQ1 pot spec=-14;KCNQ2 pot conf=35*;Kir2-1 sel=-6;KCNQ2 W236L pot=i
COc1cccc(CNC(=O)C2CCN(S(=O)(=O)c3ccc(Br)s3)CC2)c1	i	7.3*	i	i	CHO-K1 Tl ctr=-5;KCNQ1 pot spec=-23;KCNQ2 pot conf=9.6*;Kir2-1 sel=-48;KCNQ2 W236L pot=i
CCn1ncc(Cl)c1C(=O)NC(=S)Nc1ccccc1Br	i	7.1*	i	232%*	CHO-K1 Tl ctr=12*;KCNQ1 pot spec=55*;KCNQ2 pot conf=53*;Kir2-1 sel=-14;KCNQ2 W236L pot=i
CCCCc1nc(SCC(=O)N2CCCC2)c2c(=O)n(C)c(=O)n(C)c2n1	i	8.2*	i	i	CHO-K1 Tl ctr=-22;KCNQ1 pot spec=-11;KCNQ2 pot conf=38*;Kir2-1 sel=-34;KCNQ2 W236L pot=i
CCn1c(Cc2ccccc2)nnc1SCC(=O)Nc1ccc(N)cc1	i	nt	nt	nt
COc1ccc(C)cc1NC(=O)C(Sc1nnnn1C)c1ccccc1 (centres undefined)	i	nt	nt	nt
COc1ccccc1-c1nc(=S)c(C(C)=O)c(C)[nH]1	i	0.12	nt	nt
Cc1ccc(-n2nc3c(c2NC(=O)c2cc4ccccc4o2)CS(=O)(=O)C3)cc1	i	nt	nt	nt
O=C(Cn1cnc([N+](=O)[O-])n1)N/N=C/c1ccc2ccccc2c1	i	0.16	nt	nt
OC1(c2ccc(OC(F)F)cc2)CSC(=Nc2cccnc2)N1Cc1ccco1 (centres undefined)	i	0.27	nt	nt
Cc1nc(SCC(=O)N2CCCCC2)c2c(C)c(C)sc2n1	i	7.4*	i	i	CHO-K1 Tl ctr=-10;KCNQ1 pot spec=100*;KCNQ2 pot conf=41*;Kir2-1 sel=-35;KCNQ2 W236L pot=i
Nc1cccc(P(=O)(c2ccccc2)c2ccccc2)c1	i	nt	nt	nt
O=C(NCC(c1cccs1)N1CCc2ccccc21)c1ccccc1 (centres undefined)	i	nt	nt	nt
CCc1ccc(NC(=O)CNCc2ccc(OC)c(OC)c2)cc1	i	nt	nt	nt
S=c1nc[nH]c2c1sc1nc(N3CCOCC3)c3c(c12)CCCC3	i	12*	i	270%*	CHO-K1 Tl ctr=36*;KCNQ1 pot spec=-19;KCNQ2 pot conf=60*;Kir2-1 sel=-10;KCNQ2 W236L pot=i
COc1ccc(N2CCN(Cc3nc(N)nc(Nc4ccc(C)c(Cl)c4)n3)CC2)cc1	i	11*	i	i	CHO-K1 Tl ctr=60*;KCNQ1 pot spec=7.2*;KCNQ2 pot conf=21*;Kir2-1 sel=-19;KCNQ2 W236L pot=i
O=C(N/N=C/c1cccc([N+](=O)[O-])c1)c1cc(-c2ccccc2)nc2ccccc12	i	nt	nt	nt
CCCC(=O)OCCNc1cc(Sc2nccn2C)c2nonc2c1[N+](=O)[O-]	i	nt	70%*	i
CCNc1sc(C(=O)OCC)c(N)c1C#N	i	0.74	nt	nt
Cc1cccc(-n2ncc3c2CCCC3NC(=O)CCc2ccncc2)c1C (centres undefined)	i	0.05	nt	nt
N#CN/C(=N\S(=O)(=O)c1ccccc1)c1ccccc1	i	nt	nt	nt
SMILES	KCNQ2 inh	KCNQ2 enhance	Kir21 confirm	HEK293 Tl flux	others
CCCC1S/C(=N/N=C/c2ccc(OC)cc2)N(Cc2ccc(OC)cc2)C1=O (centres undefined)	i	nt	nt	nt
CC(C)c1ccc(N(CC(=O)O)S(=O)(=O)c2cccnc2)cc1	i	0.34	nt	nt
O=C(NCCCO)/C(=C\c1cn(-c2ccccc2)nc1-c1cccnc1)NC(=O)c1ccccc1	i	1.7	nt	nt
Cn1ncc2c(O/N=C(\N)c3ccc(C(C)(C)C)cc3)ncnc21	i	6.2*	i	i	CHO-K1 Tl ctr=47*;KCNQ1 pot spec=-1;KCNQ2 pot conf=6.1*;Kir2-1 sel=-36;KCNQ2 W236L pot=i
COc1cc(CNCCCN2CCOCC2)cc(Br)c1OCc1ccc(Cl)cc1	i	nt	33%*	i
CC1(C)Cc2c(sc(NC(=O)C(=O)N3CCCC3)c2C#N)CO1	i	0.6	nt	nt
O=C(O)Cc1coc2cc3c(cc12)CCC3	i	nt	nt	nt
COc1ccc(OC(=O)c2c(C)nn(-c3ccccc3)c2C)cc1	i	nt	nt	nt
Cc1ccc(CN2CCC(c3cc(-c4cccs4)n[nH]3)CC2)cc1	i	nt	26%*	i
O=C(Nc1nc2ccc(F)cc2s1)C1=COCCO1	i	nt	nt	nt
Cc1cc(/C=N/NC(=O)c2ccncc2)c(C)n1-c1ccccc1	i	0.02	nt	nt
COc1ccccc1CCNC(=O)Nc1cccc([N+](=O)[O-])c1	i	nt	nt	nt
CC1=CC(C)(C)N(C(=O)CNC2CCCCC2)c2cc(C)ccc21	i	nt	50%*	i
COc1ccc(NC(=O)CNCCC2=CCCCC2)cc1	i	0.14	nt	nt
Cc1ccc(S(=O)(=O)NC(C)c2ccccc2)cc1[N+](=O)[O-] (centres undefined)	i	0.61	46%*	i
Cc1cc(C(=O)NCc2ccc3c(c2)OCO3)ccc1[N+](=O)[O-]	i	3.6	nt	nt
Cc1cccc(OCC(=O)NC2CCCC2)c1	i	0.59	nt	nt
Cn1c(=O)c2c(nc(CN3CCc4ccccc4C3)n2Cc2ccc(F)cc2)n(C)c1=O	i	nt	nt	nt
CCOC(=O)C(NC(C)=O)C(O)c1ccc([N+](=O)[O-])cc1 (centres undefined)	i	nt	nt	nt
COc1ccc(OC(C)C(=O)NCCC2=CCCCC2)cc1 (centres undefined)	i	nt	48%*	i
CCc1nc(C)cn1S(=O)(=O)c1cc(Br)c(C)cc1OC	i	nt	35%*	i
O=C1CN(S(=O)(=O)c2cccc(Cl)c2Cl)c2ccccc2N1	i	1.2	59%*	i
CCn1nnnc1NCc1c(OC)ccc2ccccc12	i	nt	nt	nt
COCCN(CCOC)Cc1c(O)ccc2c3c(c(=O)oc12)CCC3	i	nt	nt	nt
CC1=NN(C(=O)c2nn(C)cc2Br)C(O)(C(F)(F)F)C1 (centres undefined)	i	nt	nt	nt
CCCN(Cc1ccccc1)C(=S)NC(=O)c1ccccc1[N+](=O)[O-]	i	13*	i	450%*	CHO-K1 Tl ctr=5.8*;KCNQ1 pot spec=-22;KCNQ2 pot conf=60*;Kir2-1 sel=-17;KCNQ2 W236L pot=i
COC(=O)N/N=C/c1cc(Br)ccc1O	i	nt	nt	nt
CC(=O)N(CC(=O)O)c1ccccc1	i	0.66	nt	nt
COc1ccc(C(=O)CCc2ccccc2)c(O)c1	i	nt	nt	nt
